Results with a measured potency or affinity are listed apart. Activity calls are given as the source filed them. No rule for the calls is given here.
These compounds were tested against Plasmodium falciparum protein kinase 6 (PK6, PF3D7_1337100) (UniProt Q8IDW1) (assay: PfPK6 kinase inhibitors, biochemical, TCAMS library (AID 1159586)). Details: recombinant PfPK6, Kinase-Glo ATP depletion luminescence.
Chain of Plasmodium falciparum protein kinase 6 (PK6, PF3D7_1337100) (Q8IDW1 1-305): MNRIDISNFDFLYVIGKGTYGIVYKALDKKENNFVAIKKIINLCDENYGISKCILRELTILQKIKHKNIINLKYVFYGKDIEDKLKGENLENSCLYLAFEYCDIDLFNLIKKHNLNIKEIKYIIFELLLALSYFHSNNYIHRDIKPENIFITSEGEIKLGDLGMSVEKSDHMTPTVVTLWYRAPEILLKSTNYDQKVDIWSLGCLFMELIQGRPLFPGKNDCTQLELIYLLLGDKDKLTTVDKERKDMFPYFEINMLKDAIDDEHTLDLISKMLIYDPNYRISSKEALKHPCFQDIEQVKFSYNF

| SMILES | outcome |
| --- | --- |
| Nc1nc(N)c2c(ccn2Cc2cc3c(cc2Cl)OCO3)n1 | inactive |
| O=C(Nc1ccc(S(=O)(=O)NCCCN2CCOCC2)cc1)c1cc(-c2ccccc2)n[nH]1 | inactive |
| Cn1nc(-c2cccc(CN[C@@H]3CCc4ccc(O)cc43)c2)c2cnc(NCCCN3CCCC3)nc21 | inactive |
| CCOc1ccc2c(NN=Cc3c4ccccc4cc4ccccc34)cc(C)nc2c1 | inactive |
| Cc1[nH]c(C)c([N+](=O)[O-])c(=O)c1-c1ccc(Oc2ccccc2)cc1 | inactive |
| O=C(Cc1cnc[nH]1)Nc1cccc(-c2ccc(-c3nc4ccc(C(F)(F)F)cc4[nH]3)cc2)c1 | inactive |
| O=C(CCc1cnc[nH]1)Nc1cccc(-c2cccc(-c3nc4ccc(C(F)(F)F)cc4[nH]3)c2)c1 | inactive |
| Cc1[nH]c(C)c(-c2cccc(-c3ccc(OC(F)(F)F)cc3)c2)c(=O)c1Br | inactive |
| FC(F)(F)c1cccc2c(NN=Cc3ccccc3)ccnc12 | inactive |
| Cc1ccc(-n2c(=O)c3c(n4c(SC(C)C)nnc24)-c2ccccc2CC32CCCCC2)cc1 | inactive |
| Cc1cccc(-c2nc3[nH]c(=O)cc(NC(=O)C(C)C)n3n2)c1 | inactive |
| Cc1noc(-c2ccc(N3CCC(C(=O)N4CCN(C(C)C)CC4)CC3)cc2)n1 | inactive |
| Cc1ccc(NC(=S)N2CCCN(CCCCCNC(=O)/C=C/c3ccc(Cl)c(Cl)c3)CC2)cc1Cl | inactive |
| Cc1cc(NC(=O)c2cccs2)ccc1OC1CCN(Cc2ccc(C#N)cc2)CC1 | inactive |
| CN(CCCNC(=S)NC12CC3CC(CC(C3)C1)C2)CCCNc1ccnc2cc(Cl)ccc12 | inactive |
| Cc1cc(C(=O)Nc2ccc3c(c2)CCN3C2CCN(Cc3cccc4cc[nH]c34)C2)no1 (stereo not given) | inactive |
| CC(C)CCNCc1ccc(OCc2cccc(C(=O)Nc3ccccc3)c2)c(I)c1 | inactive |
| Cc1nc2nc(N)nc(N)c2c(C)c1Cc1c(Cl)cccc1Cl | inactive |
| CC(=O)Nc1ccc(C(=O)Nc2cccc(-c3ccc(-c4nc5ccc(C(F)(F)F)cc5[nH]4)cc3)c2)cn1 | inactive |
| CC1(C)N=C(N)N=C(N)N1OCc1cc2ccccc2cc1CON1C(N)=NC(N)=NC1(C)C | inactive |

| SMILES | outcome |
| --- | --- |
| Cc1cccc(CNc2nc(C)cc(NCCC(=O)NCCOc3ccccc3)n2)c1 | inactive |
| COc1cc2nc(SCCCC#N)n(C3CCCCCC3)c(=N)c2cc1OC | inactive |
| COc1ccc(-c2cccc(NC(=O)c3cccc(C#N)c3)c2)cc1CN(C)CCO | inactive |
| N#Cc1cccc(CNC(=O)c2cccc(Nc3ccnc4ccc(F)cc34)c2)c1 | inactive |
| O=C(c1cc2c(s1)-c1cccc(Cl)c1SC2)N1CCN(c2ccncc2)CC1 | inactive |
| O=C(Nc1ccc(C(=O)OCC2CCCCC2)cc1)N[C@@H](Cc1ccc(O)cc1)C(=O)NC1CCN(Cc2ccc(O)cc2)C1 (stereo not given in full) | inactive |
| CCCC/C=C(\Cl)c1ccc(O)c2c1C[C@H]1C[C@H]3[C@H](N(C)C)C(=O)C(C(N)=O)=C(O)[C@@]3(O)C(=O)C1=C2O | inactive |
| CCC[C@@H]([C@@H](CC(C)C)C(=O)N[C@@H](CCCNc1nccc(C(F)(F)F)n1)C(=O)Nc1nccs1)N(O)C=O | inactive |
| CCc1cc(NC2CCN(C)CC2)nc(Nc2cccc(OC)c2)n1 | inactive |
| COCCNCc1cccc(-c2ccc3c(Nc4ccc(F)cc4Cl)ccnc3c2)c1 | inactive |
| O=C(/C=C/c1ccc(Cl)c(Cl)c1)NCCCCCN1CCC(c2c[nH]c3ccccc23)CC1 | inactive |
| O=C(C=Cc1ccc(Cl)c(Cl)c1)NCCCCCN1CCCC(CCCNC(=O)c2cccs2)C1 (stereo not given) | inactive |
| CO/C(=C\C=C\c1cc2cc(Cl)c(Cl)cc2[nH]1)C(=O)NCCCN1CCN(c2cccc(OC)c2)CC1 | inactive |
| CCOC(=O)NCC(=O)Nc1cccc(-c2cccc(-c3nc4c(C)cccc4[nH]3)c2)c1 | inactive |
| CCN(CCCN1CCCCC1)c1cc(C)nc(Nc2ccc(C)cc2C)n1 | inactive |
| COc1ccc2nccc([C@@H](O)CN3CCC(NCCNc4ccccn4)CC3)c2c1 | inactive |
| CN1CCN(c2ccc(Cl)cc2NC(=O)C2COc3ccccc3O2)CC1 (stereo not given) | inactive |
| COc1ccc(Nc2nccc(NCCNC(=O)Nc3ccccc3F)n2)cc1 | inactive |
| Cc1noc(C)c1C(=O)N1CCc2cc3nccc(N4CCN5CCC[C@H]5C4)c3cc21 | inactive |
| O=C(N1CCN(c2ccc(C(F)(F)F)cc2[N+](=O)[O-])CC1)C(Cl)(Cl)Cl | inactive |
